The nature of assay [1]: qHTS assay to identify small molecule antagonists of the glucocorticoid receptor (GR) signaling pathway - cell viability counter screen (AID 720693). Note: nearly all actives have a fitted effect of over 55% in size. Note: potency is the fitted concentration of half-maximal effect. A general note: In qHTS, concentration-response curves come from the screen itself.
The nature of assay [2]: qHTS assay for identifying genotoxic compounds that show differential cytotoxicity against isogenic chicken DT40 cell lines with known DNA damage response pathways - wild type cell line (AID 743012). Note: nearly all actives have a fitted effect of over 60% in size. Note: potency is the fitted concentration of half-maximal effect. In a few lines: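 Cells (DT40 wild type, 300/well) are treated with DMSO-dissolved compounds after a ~0.5 h pre-incubation and kept 40 h at 37 C/5% CO2. Viability is then measured by CellTiter-Glo luminescence following 30 min at room temperature.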

Assay [3] in a line: qHTS assay for identifying genotoxic compounds that show differential cytotoxicity against isogenic chicken DT40 cell lines with known DNA damage response pathways - Rev3 mutant cell line (AID 743014). Note: nearly all actives have a fitted effect of over 55% in size. Note: potency is the fitted concentration of half-maximal effect.
Assay [4] can be described thus: qHTS assay for identifying genotoxic compounds that show differential cytotoxicity against isogenic chicken DT40 cell lines with known DNA damage response pathways - Rad54/Ku70 mutant cell line (AID 743015). Note: nearly all actives have a fitted effect of over 60% in size. Note: potency is the fitted concentration of half-maximal effect.
Assay [5] is described as follows: qHTS assay to identify small molecule antagonists of the androgen receptor (AR) signaling pathway - cell viability counter screen (AID 743033; note: nearly all actives have a fitted effect of over 45% in size).
Assay [6] can be described thus: qHTS assay to identify small molecule antagonists of the androgen receptor (AR) signaling pathway using the MDA cell line - cell viability counter screen (AID 743041; note: nearly all actives have a fitted effect of over 45% in size). In a few lines:
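R1881-driven MDA-kb2 AR-luc cells, 3,000/well, were dosed with library compounds for 16 h; cell health came from CellTiter-Fluor fluorescence in the reporter wells.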

The nature of assay [7]: qHTS assay to identify small molecule antagonists of the thyroid receptor (TR) signaling pathway - cell viability counter screen (AID 743064). Note: nearly all actives have a fitted effect of over 50% in size. Note: potency is the fitted concentration of half-maximal effect. In a few lines: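 Viability of T3-stimulated (1 nM final) GH3.TRE-Luc cells is measured by CellTiter-Fluor fluorescence after 23.5 h compound exposure at 37 °C plus 30 min reagent incubation.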
Assay [8] is described as follows: qHTS assay to identify small molecule antagonists of the thyroid receptor (TR) signaling pathway (AID 743065). Note: nearly all actives have a fitted effect of over 55% in size. Note: potency is the fitted concentration of half-maximal effect. In short, it runs like this:
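Antagonism measured as loss of luciferase signal in GH3 cells stably carrying a TRE-luciferase reporter, co-treated with compound and T3 (1 nM final) for 23.5 h at 37 C. Viability was read in the same well by CellTiter-Fluor.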

Assay [9] deals with thyroid hormone receptor (rat, GH3 cells). The assay is described as follows: qHTS assay to identify small molecule agonists of the thyroid receptor (TR) signaling pathway (AID 743066; calls by dose curve).
Assay [10] is described as follows: qHTS assay to identify small molecule antagonists of the estrogen receptor alpha (ER-alpha) signaling pathway - cell viability counter screen (AID 743074; calls by dose curve;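 note: HEK293 cells carrying ER-alpha-UAS-bla reporter stimulated with 17beta-estradiol; nearly all actives have a fitted effect of over 45% in size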).
For assay [11], the target named is Estrogen receptor (Homo sapiens) (UniProt P03372). In words: qHTS assay to identify small molecule agonists of the estrogen receptor alpha (ER-alpha) signaling pathway (AID 743075; calls by dose curve).
For assay [12] the target is unchanged. In words: qHTS assay to identify small molecule agonists of the estrogen receptor alpha (ER-alpha) signaling pathway using the BG1 cell line (AID 743079). Note: nearly all actives have a fitted effect of over 20% in size. Note: potency is the fitted concentration of half-maximal effect.
Assay [13] can be described thus: qHTS assay to identify small molecule antagonists of the estrogen receptor alpha (ER-alpha) signaling pathway using the BG1 cell line (AID 743080; calls by dose curve;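 note: BG1 cells stimulated with 17beta-estradiol alongside compound; series mostly up to about 70 µM; nearly all actives have a fitted effect of over 25% in size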). In short, it runs like this:
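Readout is ONE-Glo luminescence, taken 30 min at room temperature after reagent addition, preceded by a CellTiter-Fluor viability read; BG1-Luc-4E2 cells had received compound and 17beta-estradiol for 21.5 h at 37 C.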

Assay [14] is described as follows: qHTS assay to identify small molecule antagonists of the estrogen receptor alpha (ER-alpha) signaling pathway using the BG1 cell line - cell viability counter screen (AID 743081).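 Note: compound given together with 17beta-estradiol as the ER stimulus; series mostly up to about 70 µM; nearly all actives have a fitted effect of over 45% in size.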
The target of assay [15] is Androgen receptor (Homo sapiens) (UniProt P10275). In words: qHTS assay to identify small molecule antagonists of the androgen receptor (AR) signaling pathway (AID 743035; active = well fitted inhibition curve with a large enough effect in the signal ratio in the repeat runs, not every such curve was filed as active; inconclusive = weak or mixed curves, or effect the other way; inactive = no such curve, though single readings can be large or run the other way; the % refers to the signal ratio; note: potency is the fitted concentration of half-maximal effect). In short, it runs like this: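 Antagonism is scored as loss of R1881-driven beta-lactamase reporter expression in HEK293 cells carrying the reporter under a UAS element, after 16 h co-treatment at 37C and a 2 h room-temperature FRET substrate read.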

Assay [16] shares this target. In words: qHTS assay to identify small molecule agonists of the androgen receptor (AR) signaling pathway (AID 743036; active = well fitted activation curve with a large enough effect in the signal ratio in the repeat runs, with a control signal flat, not every such curve was filed as active; inconclusive = weak or mixed curves, or effect the other way; inactive = no such curve, though single readings can be large or run the other way; the % refers to the signal ratio). In a few lines: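 Screening used 2,000 AR-bla HEK293 cells per well, treated 16 h at 37C with test compounds in DMSO alongside positive and DMSO-only controls; beta-lactamase activity was then read by LiveBLAzer B/G FRET fluorescence after 2 h at room temperature.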

For assay [17] the target is unchanged. The assay is described as follows: qHTS assay to identify small molecule agonists of the androgen receptor (AR) signaling pathway using the MDA cell line (AID 743040; note: nearly all actives have a fitted effect of over 20% in size). In a few lines: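 After a 5 h incubation at 37C and 0% CO2, MDA-kb2 reporter cells were dosed with compounds in DMSO and kept 16 h under the same conditions. Luciferase activity was then read as luminescence with ONE-Glo.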

Assay [18] has the same target. In words: qHTS assay to identify small molecule antagonists of the androgen receptor (AR) signaling pathway using the MDA cell line (AID 743042; note: nearly all actives have a fitted effect of over 55% in size). In short, it runs like this:
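Antagonist mode: compounds plus R1881 agonist added to MDA-kb2 AR-luc cells, incubated 16 h at 37C. Luciferase reporter luminescence quantified, with multiplexed CellTiter-Fluor readout for cell viability.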

For assay [19], the target named is Estrogen receptor (Homo sapiens) (UniProt P03372). In words: qHTS assay to identify small molecule antagonists of the estrogen receptor alpha (ER-alpha) signaling pathway (AID 743069; active = well fitted curve in the direction sought with a large enough effect in the signal ratio in the repeat runs, not every such curve was filed as active; inconclusive = weak or mixed curves, or effect the other way; inactive = no such curve, though single readings can be large or run the other way; the % refers to the signal ratio; note: potency is the fitted concentration of half-maximal effect). In a few lines:
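Compound effects are measured against 17beta-estradiol stimulation in HEK293 cells with a UAS-controlled beta-lactamase reporter for ER-alpha. Exposure lasts 18 hr at 37C; LiveBLAzer B/G FRET substrate follows for 2 hr at room temperature.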

The next assay deals with Aromatase (Homo sapiens) (UniProt P11511). In words: qHTS assay to identify aromatase inhibitors (AID 743083).

Active and inactive are the calls of the source. Unless noted, calls come from the whole dose curve; as a rule, active = well fitted curve in the direction sought with a large enough effect in the repeat runs; inconclusive = weak or mixed curves; inactive = no such curve, though single readings can be large; an effect the other way counts as inactive or inconclusive.

Sequence of Estrogen receptor (Homo sapiens) (P03372 whole entry, looked up): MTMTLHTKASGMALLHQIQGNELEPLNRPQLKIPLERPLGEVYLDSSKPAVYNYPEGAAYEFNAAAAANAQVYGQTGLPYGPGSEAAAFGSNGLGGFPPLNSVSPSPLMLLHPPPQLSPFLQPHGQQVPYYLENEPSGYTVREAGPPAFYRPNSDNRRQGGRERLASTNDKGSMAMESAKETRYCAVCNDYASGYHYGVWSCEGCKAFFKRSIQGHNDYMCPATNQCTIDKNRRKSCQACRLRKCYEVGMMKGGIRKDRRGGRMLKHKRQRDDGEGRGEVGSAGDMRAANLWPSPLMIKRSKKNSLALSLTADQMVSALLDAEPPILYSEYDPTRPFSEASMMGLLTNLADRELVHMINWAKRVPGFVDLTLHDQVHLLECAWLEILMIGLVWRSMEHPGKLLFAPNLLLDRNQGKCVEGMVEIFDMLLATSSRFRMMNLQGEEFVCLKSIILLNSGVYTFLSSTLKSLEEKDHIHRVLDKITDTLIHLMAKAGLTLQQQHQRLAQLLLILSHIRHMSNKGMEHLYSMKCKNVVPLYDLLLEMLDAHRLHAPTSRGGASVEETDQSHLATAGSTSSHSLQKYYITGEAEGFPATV
Sequence of Aromatase (Homo sapiens) (P11511 whole entry, looked up): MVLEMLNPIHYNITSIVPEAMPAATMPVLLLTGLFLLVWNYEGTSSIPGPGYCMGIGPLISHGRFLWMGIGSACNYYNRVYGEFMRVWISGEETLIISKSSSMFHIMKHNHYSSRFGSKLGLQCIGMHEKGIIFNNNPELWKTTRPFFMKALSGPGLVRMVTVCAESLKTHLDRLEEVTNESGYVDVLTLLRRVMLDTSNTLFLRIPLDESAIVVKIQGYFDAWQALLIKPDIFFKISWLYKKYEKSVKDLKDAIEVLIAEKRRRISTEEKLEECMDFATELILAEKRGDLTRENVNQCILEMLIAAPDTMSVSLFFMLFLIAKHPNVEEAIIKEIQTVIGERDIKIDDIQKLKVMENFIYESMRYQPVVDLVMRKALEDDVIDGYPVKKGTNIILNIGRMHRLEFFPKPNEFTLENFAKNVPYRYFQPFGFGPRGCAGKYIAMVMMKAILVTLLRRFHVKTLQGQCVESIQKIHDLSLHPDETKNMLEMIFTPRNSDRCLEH
Sequence of Androgen receptor (Homo sapiens) (P10275 whole entry, looked up): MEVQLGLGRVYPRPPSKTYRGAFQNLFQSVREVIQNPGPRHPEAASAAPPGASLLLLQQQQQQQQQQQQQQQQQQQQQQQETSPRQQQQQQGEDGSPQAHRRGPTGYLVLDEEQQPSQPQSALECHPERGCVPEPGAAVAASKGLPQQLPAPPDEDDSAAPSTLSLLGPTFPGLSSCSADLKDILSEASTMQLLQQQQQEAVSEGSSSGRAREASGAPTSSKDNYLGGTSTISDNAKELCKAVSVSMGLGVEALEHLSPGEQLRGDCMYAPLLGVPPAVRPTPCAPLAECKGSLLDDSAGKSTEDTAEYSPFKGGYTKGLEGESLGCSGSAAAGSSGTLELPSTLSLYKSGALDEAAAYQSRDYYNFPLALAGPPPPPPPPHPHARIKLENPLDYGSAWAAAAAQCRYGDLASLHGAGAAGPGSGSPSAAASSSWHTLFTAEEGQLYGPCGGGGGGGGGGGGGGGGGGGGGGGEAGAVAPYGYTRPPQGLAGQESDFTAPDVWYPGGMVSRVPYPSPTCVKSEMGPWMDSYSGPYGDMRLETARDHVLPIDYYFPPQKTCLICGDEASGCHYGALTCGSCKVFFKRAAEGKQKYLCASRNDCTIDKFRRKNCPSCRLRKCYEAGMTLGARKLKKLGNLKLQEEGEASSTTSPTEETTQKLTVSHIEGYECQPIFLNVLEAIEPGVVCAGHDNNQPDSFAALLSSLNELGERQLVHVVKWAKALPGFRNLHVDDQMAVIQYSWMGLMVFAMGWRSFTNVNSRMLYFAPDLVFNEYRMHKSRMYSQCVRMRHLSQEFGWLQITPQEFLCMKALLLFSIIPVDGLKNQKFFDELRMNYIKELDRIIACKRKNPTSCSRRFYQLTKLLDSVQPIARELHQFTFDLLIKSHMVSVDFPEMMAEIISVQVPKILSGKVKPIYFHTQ

For `CCCCC/C=C\C/C=C\CCCCCCCC(=O)NC(C)c1ccccc1` (stereo unspecified), the Potency entry in assay [1], in assay [2], in assay [3], in assay [4], in [5] and in assay [6] was “inactive” throughout. In addition, the Potency entry in assay [7], in assay [8], in [9], in assay [10], in assay [11] and in assay [12] was “inactive” throughout. The Potency entry in assay [13] and in [14] was “inactive” each time.
Turning to `O=CC1CC=CCC1` (stereo unspecified), the Potency result in [1], in assay [2], in assay [3], in assay [4], in assay [5] and in assay [15] was “inactive” throughout. Further, the Potency entry in [16], in assay [17], in assay [6], in assay [18], in assay [8] and in [9] was “inactive” in each case. Further, the Potency entry in assay [19], in [10], in assay [11], in assay [12], in assay [13] and in assay [14] was “inactive” in each case. The Potency result in the assay with Aromatase (Homo sapiens) is “inactive”.
`O=C1CCC(=O)O1`: the Potency entry in [1], in assay [2], in [3], in assay [4], in assay [5] and in [6] was “inactive” each time. Further, the Potency entry in assay [7], in assay [8], in [9], in [19], in assay [10] and in [11] was “inactive” throughout. For the same compound, the Potency entry (in assay [12]; in assay [13]; in assay [14]; with Aromatase (Homo sapiens)) was “inactive” in each case.
For the compound `CCc1c(C(=O)NN2CCCCC2)nn(-c2ccc(Cl)cc2Cl)c1-c1ccc(Br)cc1`, the Potency in assay [1] was 12.3 µM (active); in [2], 13.7 µM (active); in [3], 15.4 µM (active); in assay [4], 13.7 µM (active); in assay [7], 15.4 µM (active); in assay [8] it was 8.63 µM (active). The Potency in [19] was 13.8 µM [inconclusive] (active); in [12] it was 27.3 µM (active). The Potency entry in assay [5], in assay [6], in assay [10], in assay [11] and in [14] was “inactive” each time.
For the compound `CC(C)O.CC(C)O.CCOC(=O)/C=C(\C)O.CCOC(=O)/C=C(\C)O.[Ti]`, the Potency result in [1], in assay [2], in assay [3], in assay [4], in assay [5] and in assay [6] was “inactive” throughout. The Potency result in assay [7], in assay [8], in [9], in [10] and in [14] was “inactive” throughout.
Regarding `CCCCCC[C@@H](O)C/C=C\CCCCCCCC(=O)OC`, the Potency entry in assay [1], in [2], in assay [3], in assay [4], in assay [5] and in [15] was “inactive” throughout. Also, the Potency result in [16], in assay [17], in [6], in assay [18], in assay [8] and in assay [9] was “inactive” in each case. The Potency entry (in [10]; in assay [11]; in [12]; in [13]; in assay [14]; with Aromatase (Homo sapiens)) was “inactive” throughout.
On to `O=C1c2ccccc2S(=O)(=O)N1CCCCN1CCN(c2ncccn2)CC1`, for which the Potency result in assay [1], in assay [2], in assay [3], in assay [4], in assay [5] and in assay [6] was “inactive” in each case. Also, the Potency entry in assay [7], in [8], in assay [9], in [19], in [10] and in assay [11] was “inactive” in each case. Further, the Potency result (in assay [12]; in [13]; in assay [14]; in the assay with Aromatase (Homo sapiens)) was “inactive” in each case.
As for `C=CCOc1ccccc1OCC(O)CNC(C)C` (stereo unspecified), the Potency entry in assay [1], in assay [2], in [3], in assay [4], in [5] and in [6] was “inactive” throughout. The Potency entry in assay [7], in [8], in assay [9], in assay [19], in [10] and in [11] was “inactive” in each case. Further, the Potency entry (in [12]; in [13]; with Aromatase (Homo sapiens)) was “inactive” each time.
As to `COc1ccc(C(=O)Nc2nc3ccccc3c(NCc3ccccc3)c2C#N)cc1`, the Potency result in [1], in assay [6], in [7], in [8], in assay [9] and in [10] was “inactive” in each case. Further, the Potency entry in [11] and in [14] was “inactive” each time. The Potency was 27.3 µM (active) in [2], 38.6 µM (active) in assay [3] and 15.4 µM (active) in assay [4].
Turning to `Nc1ccccc1S(=O)(=O)c1ccccc1`, the Potency result in assay [1], in assay [2], in assay [3], in assay [4], in assay [6] and in assay [7] was “inactive” each time. Besides, the Potency entry in [8], in assay [9], in assay [10] and in assay [14] was “inactive” in each case.
As for `CCCNCC(O)COc1ccccc1C(=O)CCc1ccccc1` (stereo unspecified), the Potency entry in assay [1], in assay [6], in assay [10] and in [14] was “inactive” in each case. The Potency in [2] is 6.68 µM (active); in assay [3] it was 11.9 µM (active); in assay [4] it was 11.9 µM (active); in [7], 29.8 µM (active); in [8] it was 23.7 µM (active).
On to `Cc1cccc(C)c1OCC(=O)N[C@@H](Cc1ccccc1)[C@@H](O)C[C@H](Cc1ccccc1)NC(=O)[C@H](C(C)C)N1CCCNC1=O`, for which the Potency entry in assay [1], in [17], in assay [11], in assay [12] and in assay [13] was “inactive” in each case. Moreover, the Potency is 16.8 µM (active) in [2], 16.8 µM (active) in assay [3], 11.9 µM (active) in [4] and 21.3 µM [inconclusive] (active) in [19].
Consider `CCCCO`, for which the Potency entry in [1], in [2], in [3], in assay [4], in [6] and in assay [7] was “inactive” throughout. Further, the Potency entry (in [8]; in assay [9]; in assay [10]; in assay [14]; in the assay with Aromatase (Homo sapiens)) was “inactive” each time.
Consider `COCC(C)OC(C)=O` (stereo unspecified), for which the Potency entry in assay [1], in assay [2], in assay [3], in assay [4], in [5] and in assay [6] was “inactive” each time. Besides, the Potency result in [8], in [9], in assay [19], in assay [10], in assay [13] and in [14] was “inactive” each time. Also, in the assay with Aromatase (Homo sapiens), the Potency result was “inactive”.
Consider `O=C(Cl)c1cc(C(=O)Cl)cc(C(=O)Cl)c1`, for which the Potency entry in assay [1], in assay [5], in assay [6], in assay [9], in assay [19] and in [10] was “inactive” throughout. Besides, the Potency result in assay [11], in assay [12], in assay [13] and in [14] was “inactive” in each case. The Potency is 19.3 µM (active) in assay [2], 27.3 µM (active) in assay [3] and 19.3 µM (active) in [4].
With `COc1ccc(-c2nc3ccc(C4=NNC(=O)CC4C)cc3[nH]2)cc1` (stereo unspecified), the Potency entry in assay [1], in assay [17], in assay [6], in [18], in assay [9] and in assay [10] was “inactive” each time. Moreover, the Potency entry (in [14]; with Aromatase (Homo sapiens)) was “inactive” in each case. Besides, the Potency in assay [2] is 11.9 µM (active); in assay [3], 11.9 µM (active); in assay [4] it was 18.8 µM (active); in assay [15], 19 µM (active); in assay [8], 23.7 µM (active).

The record behind these values is PubChem BioAssay (Tox21).
